Calb FLC = C. albicans growth inhibition with fluconazole, primary screen, CaCi-2 strain, Alamar Blue fluorescence | C. albicans CaCi-2 (fluconazole-resistant clinical isolate) + fluconazole, 48 h | growth inhibition, % (test concentration not listed) | 300,000 compounds, 0.57% hits;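 active = growth inhibition above about 58% in most replicates, limit read from the data, passing the limit was not always enough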;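 also: all wells also contain fluconazole at 8 µg/ml as a sub-toxic cotreatment; 0% = median of DMSO wells and 100% = median of geldanamycin control wells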
Rpn11 block = Rpn11 (PSMD14) deubiquitinase inhibitors, primary screen, biochemical, fluorescence polarization, uHTS. 26S proteasome non-ATPase regulatory subunit 14 (Homo sapiens), O00487. human 26S proteasome, Ub4-pepOG fluorescence polarization; 20S core pre-blocked with epoxomicin. inhibition, % at 20 µM. 360,000 compounds, 0.59% hits. AID 588493, 2011;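 active = inhibition at 20 µM, scaled to each plate's controls, above about 33%, limit read from the data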
Target sequence (O00487 whole entry, looked up): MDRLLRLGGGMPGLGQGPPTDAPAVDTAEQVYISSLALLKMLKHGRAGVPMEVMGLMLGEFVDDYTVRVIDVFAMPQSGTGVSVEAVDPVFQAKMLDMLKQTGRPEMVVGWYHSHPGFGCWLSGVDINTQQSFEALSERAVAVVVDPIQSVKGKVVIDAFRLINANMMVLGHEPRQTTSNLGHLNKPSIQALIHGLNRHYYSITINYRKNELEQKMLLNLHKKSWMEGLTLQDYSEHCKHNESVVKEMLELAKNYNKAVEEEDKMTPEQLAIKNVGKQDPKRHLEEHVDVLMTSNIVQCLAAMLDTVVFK
IDE inh = human IDE inhibitors in live cells, primary screen, fluorescence polarization, HEK cells, FAbetaB substrate; FAbetaB cleavage; 320,000 compounds, 0.41% hits; Insulin-degrading enzyme (Homo sapiens), P14735; inhibition, % at 5.59 µM;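 active = percent inhibition above the average of all tested compounds plus 3 SD, set per screening campaign, cut at about 16% in these data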;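 also: IDE supplied by intact live HEK cells; FP after avidin binding of uncleaved biotin substrate so inhibition keeps polarization high; 0% = DMSO wells and 100% = 60 µM reference IDE inhibitor Ii1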
IDE cell activ = human IDE activators in live cells, primary screen, fluorescence polarization, HEK cells, FAbeta-B substrate; activation, % at 5.96 µM; FAbeta-B cleavage; 0% vehicle, 100% cell-free pure enzyme wells; Insulin-degrading enzyme (Homo sapiens), P14735; AID 493087, 2011; 340,000 compounds, 0.073% hits;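 active = activation above the mean of all tested compounds plus 3 SD, set per screening campaign, cut at about 17% in these data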
Rin1-Abl PPI inh = inhibitors of Rin1-Abl protein binding, primary screen, biochemical, TR-FRET; Tyrosine-protein kinase ABL1 (Homo sapiens) + Ras and Rab interactor 1 (Homo sapiens), …; 360,000 compounds, 0.4% hits; inhibition, % at 7.35 µM; in the data active = inhibition above about 5%, passing the limit was not always enough
TPT1 inh = Candida albicans TPT1 enzyme inhibitors, primary screen, biochemical, fluorescence polarization; recombinant caTPT1, FP RNA substrate dephosphorylation; inhibition, % at 5 µM; 300,000 compounds, 0.81% hits;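 active = inhibition above the mean of all tested compounds plus 3 SD, set per screening campaign, cut at about 24% in these data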;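 also: plate controls were DMSO alone for no effect and ferristatin control at 100 nM for full effect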
TPT1 inh confirm = Candida albicans TPT1 inhibitors, confirmation, biochemical, fluorescence polarization, triplicate. recombinant caTPT1, RNase T1 coupled. shares compounds with TPT1 inh. AID 2149, 2009. 2,400 compounds, 74% hits. inhibition, % at 5 µM;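 active = inhibition above the primary screen limit, the mean inhibition of all tested compounds plus 3 SD, cut at about 25% in these data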
RNase T1 inh = RNase T1 inhibitors, counter-screen for TPT1 inhibitor project, biochemical, fluorescence polarization. 2,400 compounds, 83% hits. RNase T1 cleavage, 1536-well. inhibition, % at 5 µM. AID 2153, 2009. shares compounds with TPT1 inh;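 active = inhibition above the solvent-only control well mean plus 3 SD, limit set per screening run, cut at about 23% in these data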;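 also: plate controls were DMSO wells with enzyme for no effect and wells without RNase T1 for full effect; inhibitors block cleavage so intact labeled substrate keeps polarization high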
Target sequence (P00651 whole entry, looked up): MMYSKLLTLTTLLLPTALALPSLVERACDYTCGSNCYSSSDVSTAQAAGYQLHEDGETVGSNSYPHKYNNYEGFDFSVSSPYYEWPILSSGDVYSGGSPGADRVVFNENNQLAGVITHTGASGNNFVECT
Starred values were filed as active, the others as inactive; ? = inconclusive; · = not tested or not shown. Compounds with a hit are over-represented: about 2.3% of the library has one in this group of screens.

SMILES	Calb FLC	Rpn11 block	IDE inh	IDE cell activ	Rin1-Abl PPI inh	TPT1 inh	TPT1 inh confirm	RNase T1 inh
CC(NC(=O)CSC(=S)N1CCCC1)c1ccc(S(N)(=O)=O)cc1 (configuration not stated)	-4	3	2	0	0	-2	·	·
CCCCN1C(=O)/C(=C/C=C2\N(C)c3ccccc3C2(C)C)SC1=S	-1	·	14	·	·	196*	134*	124*
O=C(/C(=N/N=C/c1ccc(O)c(O)c1)c1ccccc1)c1ccccc1	6	-10	-3	-1	-2	-1	·	·
COc1ccc(S(=O)(=O)NCc2ccncc2)cc1NC(=O)c1ccc(Cl)cc1	2	5	0	0	-5	1	·	·
COc1ccc(OC)c(/C=C2\SC(=S)N(C(C(=O)O)c3ccccc3)C2=O)c1 (configuration not stated)	6	·	7	-16	1	65*	61*	72*
COc1ccccc1NS(=O)(=O)c1cc([N+](=O)[O-])ccc1N/N=C/c1c(C)[nH]c2ccccc12	25	·	8	-4	-1	101*	104*	107*
CC(=O)c1cc(NC(=O)c2ccc(C)cc2)c(=O)oc1/C=C/N(C)C	-2	·	12	-35	-11	156*	134*	135*
CCN1/C(=C2/OC(=S)N(C)C2=O)Sc2ccccc21	·	11	·	-3	-8	·	·	·
Cc1cc(C)c(S(=O)(=O)N2CCCC(C(=O)N3CCCC3)C2)c(C)c1 (configuration not stated)	1	-1	-3	-5	-2	0	·	·
CN1CCc2c(sc(N)c2C(=O)c2ccc(Cl)cc2)C1	1	·	-2	0	-3	32*	37*	48*
Cc1[nH]nc2c1C(c1ccco1)C(C#N)=C(N)O2 (configuration not stated)	9	-1	-1	5	5	-1	·	·
COc1ccc(/C=C2/CC/C(=C\c3ccc(OC)c(OC)c3OC)C2=O)c(OC)c1OC	11	30	6	2	2	24*	36*	43*
O=[N+]([O-])c1ccc(N2CCN(Cc3ccccc3)CC2)s1	-13	36	-2	1	-13	31*	38*	50*
CCOC(=O)c1c(NC(=O)CCS(=O)(=O)c2ccccc2)sc2c1CCN(C)C2	6	8	5	-3	-11	35*	21	28*
CN1CCN(S(=O)(=O)c2ccc(Sc3nnc(-c4cccs4)n3-c3ccccc3)nc2)CC1	-1	-2	0	2	5	34*	3	5
Cc1cc2oc(=O)cc(CN3CCCc4ccccc43)c2cc1C	-6	·	0	2	-1	48*	43*	53*
COc1cccc(OCCNC(=O)Nc2cc(F)c(F)cc2Cl)c1	28	2	11	-5	5	-2	·	·
CC(C)C1C(C#N)=C(N)SC(N)=C1C#N	5	5	6	-4	-1	16	·	·
CCOC(=O)N1CCN(c2cc(NCCC(=O)O)c3c4c(onc24)-c2ccccc2C3=O)CC1	·	·	9	5	-12	137*	185*	152*
CCSc1nnc(-c2sc3nnc(-c4ccccc4)c(-c4ccccc4)c3c2N)o1	5	-27	21*	-72	-2	42*	42*	51*
COc1ccc(-c2c(-c3cc(OC)cc(OC)c3)n(C)c3ccc(Br)cc23)cc1	·	5	-4	2	1	·	·	·
COCCN(C(=O)COC(=O)c1ccc2[nH]c(C)c(C)c2c1)c1c(N)n(Cc2ccccc2)c(=O)[nH]c1=O	-9	23	-6	3	-1	28*	60*	71*
COc1cc(/C=C(\C#N)C(=O)Nc2ccccn2)ccc1O	5	28	4	-18	-2	34*	57*	63*
CCN(CC)c1ccc(/C=N/Nc2nc3ccccc3[nH]2)c(O)c1	98*	29	-4	1	5	34*	17	21
Cc1ccc2c(c1)N/C(=C(\C=C(/Cl)[N+](=O)[O-])[N+](=O)[O-])N2	38	·	-3	·	·	25*	23	33*
SMILES	Calb FLC	Rpn11 block	IDE inh	IDE cell activ	Rin1-Abl PPI inh	TPT1 inh	TPT1 inh confirm	RNase T1 inh
O=C(O)CN1C(=O)/C(=C/c2ccc(N3CCCCC3)o2)SC1=S	-4	38	-1	-29	1	9	·	·
COc1ccc(C(=O)N2CCNC(=O)C2CC(=O)Nc2cc(Cl)ccc2OC)cc1 (configuration not stated)	-1	6	1	5	0	-4	·	·
Oc1cccc(Nc2nc(O)c(/C=C3\C=Nc4ccccc43)s2)c1	·	·	11	-66	2	77*	130*	130*
CC(C)NC(=O)C1CCN(C2CCN(C(=O)/C=C/c3cccs3)CC2)CC1	0	-5	11	7	-3	25*	6	15
O=C(NCCc1ccccc1)C(=O)NCC1OCCN1S(=O)(=O)c1ccc(F)cc1 (configuration not stated)	3	-1	-2	6	-1	3	·	·
C=CCn1ccc2c([N+](=O)[O-])cccc2c1=O	-1	10	-2	2	1	1	·	·
CCC(CC)C1C(C#N)=C(N)SC(N)=C1C#N	-2	24	-1	0	0	39*	15	15
Cc1ccc(CN2CCN(c3ccccc3)CC2)o1	2	3	2	-6	-5	0	·	·
Cn1c2ccccc2c(=O)c2c(=O)n(-c3ccccc3)c(C3CCCCC3)nc21	?	3	3	3	-1	-1	·	·
CCOC(=O)/C=C1/N(C)c2ccccc2C1(C)C	-7	-4	-4	5	-2	1	·	·
Cc1ccc(CN=Cc2[nH]c3ccc(Br)c(Cl)c3c2O)cc1	-34	9	10	-7	1	70*	130*	129*
CCOc1ccc(/C=C/C(O)=C2/C(=O)N(C)C3(C)CC2c2ccccc2O3)cc1OC (configuration not stated)	-1	-2	-3	-4	0	3	·	·

Source: PubChem (several laboratories)
